Results as given in PubChem BioAssay AID2061166 (Soto Lab, Mitchell Center for Alzheimers Disease and …, 2025).
Values without a mark were called inactive. The source made the active and inactive calls.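 How the source made its calls: active means mean tau seeding fluorescence area under 1% of vehicle, meaning inhibition above a set limit; inactive means the rest.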

molecular target: Microtubule-associated protein tau (Homo sapiens) (UniProt P10636); experiment: blockers of AD brain-seeded tau fibril growth – biochemical, seed amplification, ThT fluorescence, primary screen (AID 2061166); details: Recombinant tau seeded by AD brain, ThT fluorescence AUC; at 100 µM; hits give high values
Sequence (P10636 whole entry, looked up): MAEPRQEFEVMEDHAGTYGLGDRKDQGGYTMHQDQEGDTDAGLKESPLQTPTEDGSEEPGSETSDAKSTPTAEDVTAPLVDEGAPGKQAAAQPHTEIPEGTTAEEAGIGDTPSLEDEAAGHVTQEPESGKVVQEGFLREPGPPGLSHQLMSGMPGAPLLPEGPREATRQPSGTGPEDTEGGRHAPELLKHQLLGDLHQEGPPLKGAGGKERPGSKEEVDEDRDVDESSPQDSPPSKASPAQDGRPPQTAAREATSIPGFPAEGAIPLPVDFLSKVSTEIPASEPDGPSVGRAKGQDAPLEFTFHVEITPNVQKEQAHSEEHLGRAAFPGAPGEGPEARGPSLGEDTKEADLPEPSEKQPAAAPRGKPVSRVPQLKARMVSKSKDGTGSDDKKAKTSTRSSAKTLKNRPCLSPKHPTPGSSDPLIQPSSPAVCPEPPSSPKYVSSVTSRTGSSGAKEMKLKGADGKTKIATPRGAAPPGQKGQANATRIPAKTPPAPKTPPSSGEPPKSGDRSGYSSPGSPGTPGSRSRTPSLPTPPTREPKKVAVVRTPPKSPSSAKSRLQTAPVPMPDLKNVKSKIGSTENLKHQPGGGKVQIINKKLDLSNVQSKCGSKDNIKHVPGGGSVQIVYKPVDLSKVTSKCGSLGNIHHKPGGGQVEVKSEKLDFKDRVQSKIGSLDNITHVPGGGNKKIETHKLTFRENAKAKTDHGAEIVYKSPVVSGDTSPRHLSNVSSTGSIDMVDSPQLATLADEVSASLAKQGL

Row | SMILES | inhibition
1 | CN(C)CCC=C1c2ccccc2CCc2ccccc21 | 13.9%
2 | CC12CC3CC(C)(C1)CC(N)(C3)C2 | 10.2%
3 | COC1C(=O)C2(C)C(OC)CC3OCC3(OC(C)=O)C2C(OC(=O)c2ccccc2)C2(O)CC(OC(=O)C(O)C(NC(=O)OC(C)(C)C)c3ccccc3)C(C)=C1C2(C)C (configuration not stated) | 10.4%
4 | CCC(C(=O)O)c1ccc(N2Cc3ccccc3C2=O)cc1 (configuration not stated) | 26.9%
5 | CCN(CC)CC#CCOC(=O)C(O)(c1ccccc1)C1CCCCC1 (configuration not stated) | -0.433%
6 | CNCCC(Oc1cccc2ccccc12)c1cccs1 (configuration not stated) | 48.5%
7 | O=C(c1cc(O)c(O)c(O)c1)c1ccc(O)c(O)c1O | 97.9%
8 | CCCCN1CCCCC1C(=O)Nc1c(C)cccc1C (configuration not stated) | 7.03%
9 | CCN(CC)C(=S)SSC(=S)N(CC)CC | -17.5%
10 | O=C1CSC(=S)N1 | -4.3%
11 | Cc1ccc(Nc2c(F)cccc2Cl)c(CC(=O)O)c1 | 11.4%
12 | Nc1nc2[nH]cc(CCc3ccc(C(=O)NC(CCC(=O)O)C(=O)O)cc3)c2c(=O)[nH]1 (configuration not stated) | 15.2%
13 | CC(=O)NC(CS)C(=O)O (configuration not stated) | 5.01%
14 | CC(C)(Sc1cc(C(C)(C)C)c(O)c(C(C)(C)C)c1)Sc1cc(C(C)(C)C)c(O)c(C(C)(C)C)c1 | 23%
15 | C[N+](C)=c1ccc2nc3ccc(N)cc3sc-2c1 | 100% (active)
16 | CCc1cc(C(N)=S)ccn1 | 40.9%

Row | SMILES | inhibition
17 | CCCCOc1ccc(CC(=O)NO)cc1 | 16.6%
18 | O=C1C=C(NC(Cc2c[nH]c3ccccc23)C(=O)O)C(=O)c2ccccc21 (configuration not stated) | 52.4%
19 | CC1(C)CCC2(C(=O)O)CCC3(C)C(=CCC4C5(C)CCC(O)C(C)(CO)C5CCC43C)C2C1 (configuration not stated) | 65%
20 | NC(=O)N1CCC(CC(=O)N2CCC(C3c4ncc(Br)cc4CCc4cc(Cl)cc(Br)c43)CC2)CC1 (configuration not stated) | 20.1%
21 | CC(OC1OCCN(Cc2n[nH]c(=O)[nH]2)C1c1ccc(F)cc1)c1cc(C(F)(F)F)cc(C(F)(F)F)c1 (configuration not stated) | 60.4%
22 | Nc1c(N=Nc2ccc(-c3ccc(N=Nc4cc(S(=O)(=O)O)c5ccccc5c4N)cc3)cc2)cc(S(=O)(=O)O)c2ccccc12 | 100% (active)
23 | O=C(OC1CC2CCC(C1)[N+]21CCCC1)C(O)(c1ccccc1)c1ccccc1 (configuration not stated) | 16.5%
24 | CCCCCCCCc1ccc(CCC(N)(CO)CO)cc1 | 59.3%
25 | Nc1cccc2c1CN(C1CCC(=O)NC1=O)C2=O (configuration not stated) | 42.8%
26 | O=c1c(O)c(-c2cc(O)c(O)c(O)c2)oc2cc(O)cc(O)c12 | 95.3%
27 | Cc1c(N)c(=O)n(-c2ccccc2)n1C | 0.254%
28 | C[N+](C)(C)CCO | 13.4%
29 | CCN(CC)CCCC(C)Nc1c2ccc(Cl)cc2nc2ccc(OC)cc12 (configuration not stated) | 72.2%
30 | CN(C)CCc1c[nH]c2ccc(Cn3cncn3)cc12 | -4.86%
31 | CCN(C(=O)c1c(O)c2c(Cl)cccc2n(C)c1=O)c1ccccc1 | 20%
32 | Cc1ncc(CO)c(CO)c1O (tested in a mixture with another compound) | 21.6%
